PubChem BioAssay AID720513 (Broad Institute, 2013)
The whole screen tested about 2,100 compounds, of which about 480 (23%) were called active. Roughly 5% stayed inconclusive and do not appear here.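 How the source made its calls: active means fitted curve reaches 40% activation at or below the top valid concentration, in every replicate test; inconclusive means replicate tests disagree on the call; inactive means the rest, including activity in the opposite direction.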 The list is a sample of the results. Measured potencies and affinities stand elsewhere.

Assay: PGC1a acetylation increase, cellular AlphaLISA – cell-based, cherry-picked samples, set 6, dose response (AID 720513);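 further: cells made to overexpress flag tagged PGC1a plus GCN5 acetyltransferase by viral infection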
Conditions: U2OS PGC1a acetylation AlphaLISA, overnight, 0 = neutral, -100 = inhibitor control; series mostly up to 19.5 µM; activation (acetylation increase): at the top concentration

Activation (acetylation increase), inactive:
C[C@H](NC(=O)C[C@H]1C[C@@H]2c3cc(NC(=O)Nc4ccc(C(F)(F)F)cc4)ccc3O[C@@H]2[C@@H](CO)O1)c1ccccc1 -4.02%
CN(C)C(=O)C[C@H]1C[C@@H]2c3cc(NC(=O)C4CCOCC4)ccc3O[C@@H]2[C@H](CO)O1 30.3%
N#Cc1cccc(C#N)c1NCC1CCCO1 (stereo not drawn) 13.6%
COCC#Cc1cnc2c(c1)C(=O)N([C@H](C)CO)C[C@@H](C)[C@@H](CN(C)C(=O)c1cccnc1)O2 4.29%
CC1=C(C(N)=O)C(c2ccccc2)n2nc(-c3ccncc3)nc2N1 (stereo not drawn) 36.6%
CCN(CC)C(=O)c1sc(NC(=O)c2ccncc2)c(C(=O)OC)c1C -4.98%
COc1ccc(OC)c(CN2CCN(C(=O)c3ccc(NS(=O)(=O)c4cccc([N+](=O)[O-])c4)cc3)CC2)c1 2.19%
COc1ccc(OC)c(N(CC(=O)Nc2ccccc2)S(C)(=O)=O)c1 27.7%
Cc1nn(CC(=O)Nc2ccc(C(C)C)cc2)c(C)c1[N+](=O)[O-] -5.82%
COc1ccc(NC(=O)CN(C)C(=O)c2cnc(Cl)c(Cl)c2)cc1 12.1%
CC(=O)Nc1cccc(OCC(=O)Nc2ccccc2)c1 -3.78%
CC(=O)Nc1ccc(NS(=O)(=O)c2ccc(C)cc2)cc1[N+](=O)[O-] 33.2% [at 10 µM]
CC(C)Cc1nnc(NC(=O)c2cc3c(s2)CCC3)s1 5.75%
C[C@@H]1CN([C@@H](C)CO)C(=O)c2cc(NC(=O)Nc3cccc4ccccc34)ccc2O[C@@H](C)CCCCO[C@H]1CN(C)C(=O)NC1CCCCC1 22.3%
N#Cc1ccc(C(c2ccc(C#N)cc2)n2cncn2)cc1 2.17%
N#Cc1c(C#N)c(O)c2ccccc2c1O 15%
OC[C@@H]1CN(Cc2ccccc2)C[C@H](n2cnc3c(NCc4ccc(F)cc4)ncnc32)O1 0.342%
O=C(COc1ccc(Cl)cc1Cl)NCCCN1CCOCC1 8.53%
COc1cc(NS(=O)(=O)c2ccc(N)cc2)nc(OC)n1 17.8%
CN(C)S(=O)(=O)c1ccc(N2CCCC2)c(C(=O)NCc2cccc(C(F)(F)F)c2)c1 4.68%
COc1ccc(NC(=O)N[C@@H]2CC[C@H](CCn3cc(-c4ccccc4F)nn3)O[C@H]2CO)cc1 19%
COc1ccccc1C1c2c(C)nn(-c3ccccc3)c2NC(=O)C1NC(=O)c1ccccc1 (stereo not drawn) -23.3%
Cn1cnnc1Sc1ccc(/C=C/C(=O)c2ccc(O)cc2)cc1[N+](=O)[O-] -94.3%
O=C(Nc1ccc(F)cc1)N1CCCCN2[C@H](CO)[C@H](c3ccc(C#Cc4ccccc4)cc3)[C@H]2C1 -84.6%
O=C(Nc1ccc(F)cc1)c1ccccc1 22.9%
CC(C)NC(=O)N(C)C[C@H]1OCCCC[C@@H](C)Oc2ccc(NC(=O)CCCN(C)C)cc2C(=O)N([C@@H](C)CO)C[C@@H]1C -5%
C[C@@H]1CN([C@@H](C)CO)C(=O)CCCn2cc(nn2)CO[C@H]1CN(C)Cc1ccncc1 8.73% [at 21 µM]
O=C(NC1CCCCC1)C(c1ccc2ncccc2c1)N(Cc1ccc2c(c1)OCO2)C(=O)c1ccc2c(c1)OCCO2 (stereo not drawn) 9.19%
CCCC(C(=O)NC(C)(C)C)N(Cc1ccc(F)cc1)C(=O)c1snc(C(N)=O)c1N (stereo not drawn) -19.4%
C#CC(=O)N(c1ccc(OC)cc1OC)C(C(=O)NC1CCCC1)c1cccs1 (stereo not drawn) -106%
CCCCN(C(=O)CCC(=O)Nc1cc(C)on1)C(C(=O)NC1CCCC1)c1ccc(OC)cc1 (stereo not drawn) -10.7%
COc1ccc(N2C(=O)CC2(/C=C/c2ccccc2OC)C(=O)NC2CCCC2)cc1 (stereo not drawn) 20.7%
C#CC(=O)N(c1ccc(OC)c(OC)c1)C(C(=O)NC1CCCC1)c1cccs1 (stereo not drawn) -99.1%
C#CC(=O)N(c1cccc(OC)c1)C(C(=O)NC1CCCC1)c1cccs1 (stereo not drawn) -104%
CC12CC(c3ccccc3O1)N(C(=O)c1ccc(Br)o1)C(=O)N2c1ccccc1 (stereo not drawn) -8.31%
CCCOc1ccccc1-n1sc2c(c1=S)-c1cc(OC)cc3c1N(C(=O)C3=O)C2(C)C -46.2%
COc1cccc(-c2nn(-c3ccccc3)cc2CN(C)C(C)c2ccncn2)c1 (stereo not drawn) 15.7%
Cc1c(NC(=O)c2ccccc2NS(=O)(=O)c2ccc(Br)cc2)c(=O)n(-c2ccccc2)n1C -8.93%
CCOC(=O)C1=C(NC(=O)c2ccc(Br)o2)Nc2ccccc2N=C1 31.5%
CCCNC(=O)N(C)C[C@H]1Oc2cc(C#CC(C)C)ccc2S(=O)(=O)N([C@@H](C)CO)C[C@H]1C 0.778%
CC(C)C#Cc1cnc2c(c1)C(=O)N([C@H](C)CO)C[C@H](C)[C@H](CN(C)C(=O)CN1CCOCC1)O2 23.2%
Cc1cc(-c2ccc(Cl)cc2)n2ncnc2n1 -15.3%
CO[C@@H]1CN(C)C(=O)c2cc(NC(C)=O)ccc2OC[C@H](C)N(C(=O)c2cccnc2)C[C@H]1C -7.97%
COc1ccc(C2c3c(oc4ccccc4c3=O)C(=O)N2CCN2CCOCC2)cc1OC (stereo not drawn) 6.79%
CCOc1ccc2c(c1)C(C)=CC(C)(C)N2S(=O)(=O)c1ccc(NC(C)=O)cc1 8.98%
Cn1cnc(S(=O)(=O)N2C[C@@H](O)COC[C@H]3O[C@H](CC(=O)NCc4cc(F)cc(F)c4)CC[C@@H]32)c1 17.1%
CCn1c(COc2ccc(=O)n(-c3ccccc3)n2)nnc1SCc1ccc(C)cc1 26.3%
O=S(=O)(Nc1nc2c(s1)CCCC2)c1ccc(F)cc1 16.7%
CC(C)(C)Cc1nnc(NS(=O)(=O)c2ccc(F)cc2)s1 20.2%
CC(C)CC#Cc1ccc2c(c1)O[C@@H](CN(C)C)[C@H](C)CN([C@@H](C)CO)S2(=O)=O 13.1%
Cn1ccc2cc(OCc3ccccc3)ccc21 11%
N=c1sccn1CC(=O)Nc1ccccc1Sc1ccccc1 -28.5%
Cc1cc(C)c(S(=O)(=O)N2CC=C(c3ccccc3)CC2)c(C)c1 36.4%
COC(=O)c1c(C)oc(C)c1S(=O)(=O)Nc1ccccc1 -8.61%
CCCCCCNC(=O)c1ncn[nH]1 -9.03%
O=C(N[C@@H]1CC[C@@H](CCNS(=O)(=O)c2ccccc2Cl)O[C@@H]1CO)c1ccc(F)cc1 2.33%
O=C(Nc1ccc(OC(=O)c2ccccc2)c(-c2nc3ccccc3s2)c1)c1ccccc1 8.72%
N=C1C(c2nc3ccccc3s2)=C(O)CN1NC(=O)c1ccc([N+](=O)[O-])cc1 31.2%
